Results as given in ChEMBL document CHEMBL3988442, “University of Dundee, Small-Polar-MMV Screening Library” (2021).
Screen size: about 48,000 compounds; about 13,000 (27%) showed an effect of 50% or more. The list shows a part of the results.

The compounds below were run on Wolbachia pipientis (assay: Anti-Wolbachia Cell-Based Screen). Settings: 5 µM.
Type: functional
Design: scale not given: in the data most compounds retested in dose-response had high values

Structure (SMILES) | Percent Effect [%]
Cn1cc(CN2CC[C@H]3O[C@H](C(=O)NC4CC4)CC[C@H]32)c2ccccc21.O=C(O)C(F)(F)F | -3.833
O=C(C1=CCCCC1)N1CCC2(CC1)COC(COc1ccccn1)C2.O=C(O)C(F)(F)F (stereo unspecified) | -10.4
CCC(c1nc(CC(C)C)nn1-c1ccccn1)n1cccn1 (stereo unspecified) | -7.483
CN1CCN(c2nccc(-c3cncnc3C3CCCCC3)n2)CC1 | 58.46
CC(C)N1CCN(C)CC1c1nnc2ccc(C(=O)N3CCCC3)cn12 (stereo unspecified) | -1.369
CC(C)c1cccc(-n2cc(O)c(C(N)=O)n2)c1 | -1.55
Cc1noc(C)c1CNC(C(=O)N1CCOCC1)C(C)C (stereo unspecified) | 6.768
CN1CCC(Cc2nc(-c3cnccn3)n(C3CCS(=O)(=O)C3)n2)CC1 (stereo unspecified) | -23.71
CCn1cncc1Cn1cccc(C(F)(F)F)c1=O | 2.585
Cc1cc(C)n(-c2cccc(NC(=O)N3CCC[C@@H]3CO)c2)n1 | -12.47
O=C(O)C(F)(F)F.O=C1CCCN1CC1CN(CC2CCOCC2)Cc2nccn2C1 (stereo unspecified) | -5.52
COc1cccc(C2CCCN2Cc2nc3c(cnn3C)c(=O)[nH]2)c1 (stereo unspecified) | -3.209
Cc1ncc2c(n1)CN(CCCc1nc3ccccc3o1)CC2 | -1.914
CC(C)CCC(=O)NCc1ccc(N2CCCCC2)cc1 | 9.507
O=C(c1cc[nH]n1)N1CCC(c2nccn2Cc2ccncc2)CC1 | -13.9
O=C1CC(c2ccc3ccccc3n2)c2c(n[nH]c2C2CCC2)N1 (stereo unspecified) | 48.61
CNC(=O)CCc1cc(C2CCCN2S(C)(=O)=O)nc(C)n1 (stereo unspecified) | 95.26
CC(NC(=O)NCCNc1ncccn1)c1cccs1 (stereo unspecified) | 10.74
Cc1ccoc1C(=O)N1CC[C@H]2[C@H](C[C@@H](CN3CCCC3)N2C)C1.O=C(O)C(F)(F)F.O=C(O)C(F)(F)F | 96.15
CNC(=O)CC1CCN(Cc2nc(-c3ccc(SC)cc3)oc2C)CC1 | -19.45
CC1CCCCN1c1nc2c(c(=O)[nH]1)CCN(Cc1ccccc1F)C2 (stereo unspecified) | 109.6
c1ccc(C2CCCN2Cc2nc(-c3cnccn3)no2)nc1 (stereo unspecified) | -14.84

Structure (SMILES) | Percent Effect [%]
COc1cccc([C@@H]2N[C@H](c3nccs3)Cc3ccsc32)c1OC | 146.2
Cn1ccnc1CN1CCCN(C(=O)c2ccc3cc[nH]c3c2)CC1 | 138.1
COc1c(NC(=O)N(C)CCOc2ccccc2)c(C)nn1C | -49.81
Cc1cc(C)nc(N2Cc3cnn(Cc4ccc(F)cc4)c3C2)n1 | 10.67
COc1c(C2CCCN2C(=O)c2ccnn2C)c(C)nn1C (stereo unspecified) | -14.45
Cc1nc(N(C)C)nc(N2CCC3(CC2)CNC(=O)O3)c1C | 97.26
CC(C)(CNC(=O)Nc1ccc(S(=O)(=O)C(F)F)cc1)N1CCOCC1 | 14.64
CCn1nc2c(cc1=O)CN(Cc1nnc(C3CC3)o1)CC2 | 14.78
Cc1nc(C)c(C(=O)N2CCCC2c2nnc3n2CCCCC3)s1 (stereo unspecified) | 13.74
CCCn1ncnc1C(C)NC(=O)C1CCN(C(C)C)CC1 (stereo unspecified) | -2.448
CCc1ccsc1C(=O)N1CCN(CCN2C(=O)CCC2=O)CC1 | 117.8
CC(C)N1CC(C(=O)N2CCC(Oc3ccccc3Cl)CC2)CC1=O (stereo unspecified) | -11.86
O=C(c1ccsc1)N1CCc2c(CNc3nccs3)n[nH]c2C1 | -7.215
CC(O)CN1CCC(CNCc2cccc(C(N)=O)c2)CC1 (stereo unspecified) | 1.784
CCn1nc(C)c(CCNC(=O)C2CCCN(CC(N)=O)C2)c1C (stereo unspecified) | -1.587
Cc1cc(CS(=O)(=O)NCC2CCCCC2)on1 | -6.001
COc1ccc(CCC(=O)NCCN2CCC(c3cccs3)CC2)cc1 | 160.9
Cc1nc(CC(=O)N2CCOC(c3nc(C(C)(C)C)n[nH]3)C2)cs1 (stereo unspecified) | -6.24
CC(C)COCC(NC(=O)CSc1nnc[nH]1)c1ccco1 (stereo unspecified) | 34.68
O=C(c1cc(Br)ccc1-n1cnnn1)N1CCCC1 | 113.6
COCC(=O)N1CCOC2(CCCN(c3cnccn3)C2)C1.O=C(O)C(F)(F)F (stereo unspecified) | -12.12
Cc1nn(C)c2c(=O)n(CC(=O)NC3CCCCC3)ccc12 | 138.3

Structure (SMILES) | Percent Effect [%]
COc1ccc(C(O)CN2CC(n3cc(C)cn3)C2)cc1 (stereo unspecified) | -26.31
CSCCC1CC(=O)Nc2cc(O)c(C)cc21 (stereo unspecified) | 3.121
OC[C@@H]1CCCN1c1ccc(-c2nc(COc3ccccc3)no2)cn1 | -5.727
Cc1nn(CC(=O)N2CCN(Cc3cn(C)nc3C)CC2)cc1Br | 147.4
Cc1ccc(C(=O)N2C[C@@H]3CN(S(C)(=O)=O)CCO[C@@H]3C2)o1 | -11.28
Cc1nnsc1C(=O)NCC1CCN(c2ccccn2)CC1 | 1.014
CCN1C(=O)C(c2ccccc2)CC12CCN(Cc1cccnc1)CC2.O=C(O)C(F)(F)F.O=C(O)C(F)(F)F (stereo unspecified) | -2.584
CN(C)c1nc2c(c(N3CCC4(CC3)CNC(=O)C4)n1)CCCC2 | 100.7
COCC1CN(C(=O)[C@H]2CCCO2)Cc2nnn(CC3CC3)c21 (stereo partly specified) | -4.44
COc1ccc(-c2nc3c([nH]2)CCNC3C(=O)O)c2ccc(C)nc12 (stereo unspecified) | 11.46
c1csc(CCC2CCCCN2Cc2noc(C3CC3)n2)c1 (stereo unspecified) | 94.56
COc1ccc([C@@H]2CN(Cc3ccncc3)C[C@H]2c2cc[nH]n2)cc1.O=C(O)CC(O)(CC(=O)O)C(=O)O | 69.64
Cc1noc(-c2ccc(N(C)Cc3ccncn3)nc2)n1 | -29.65
Cc1nc(C#N)c(N2CCC(c3nc(-c4ccccc4)no3)CC2)o1 | 4.008
Cc1ccccc1CSc1nc(=O)n(CCO)c2c1CCC2 | 18.09
CN(c1ncc(S(N)(=O)=O)s1)C1CCC1 | 11.92
COc1c(C)cnc(CN(C)C(=O)c2ccccc2O)c1C | -2.97
COC(=O)c1ccc(CN2CCC(c3noc(C)n3)CC2)s1 | 44.67
CCc1ccc(C(=O)O)cc1S(=O)(=O)Nc1c(C)ccn(C)c1=O | 6.747
O=C(C1CCOC1)N1CCc2ncc(CNc3ccccn3)n2CC1 (stereo unspecified) | -18.08
Cc1ncc(CN(C)CC(O)c2cccc(C(F)(F)F)c2)s1 (stereo unspecified) | 2.292
CN(CCC(=O)NC1CC1)Cc1ccc(Cl)s1 | -12.79

Structure (SMILES) | Percent Effect [%]
Cc1ccc(C)c(S(=O)(=O)NC(=O)COc2cccc(C#N)c2)c1 | 12.25
Cc1ccccc1CN(C)C(=O)CCc1nc(-c2nnc[nH]2)no1 | 4.436
CNC(=O)c1cccc(CCNc2ncc(Br)cn2)c1 | -10.19
Cc1cc(N[C@H]2CCCN(Cc3ccccc3)C2)n2nc(C)cc2n1 | -7.34
CC(=O)N1CCC[C@H]1C(=O)N(C)CCCOc1ccccc1 | 16.69
CC(=O)N1CCC(c2n[nH]c3nccnc23)CC1 | 120.8
COCCCNC(=O)CN(C)C(=O)c1cc(C)ccc1O | -8.655
Cc1nc2sccn2c1CNc1ccc(C(=O)O)cc1 | 3.655
COCCCC1(CO)CCCN(CCc2ccccn2)C1 (stereo unspecified) | 15.21
CCS(=O)(=O)N1Cc2cncn2CC(C(=O)NCC2CC2)C1 (stereo unspecified) | 119.2
Cc1c[nH]nc1C1CCCN1Cc1nccn1C.O=CO (stereo unspecified) | 95.89
COc1cc(-c2nccn2C(C)CCn2cccn2)cc2c1OCO2 (stereo unspecified) | -13.68
Cc1c(NC(C)C(C)C)cccc1C(=O)NCc1nccn1C (stereo unspecified) | -7.954
COCC(=O)Nc1ccc([C@@H](O)[C@H]2COCC(=O)N2CC(C)C)cc1 | 0.04576
CSc1ccc2cc(CN(C)CCO)c(=O)[nH]c2c1 | -7.247
Cc1cnn(CC2CCCCN2CCCS(N)(=O)=O)c1 (stereo unspecified) | -7.264
CCN(CC)C1CCN(C(=O)NCc2c(C)noc2C)CC1 | -4.062
C[C@@H]1CN(C(=O)c2ccc(=O)[nH]c2)CC[C@@]1(O)C1CCOCC1 | -4.844
COC(=O)c1cccn1C1CCN(Cc2cnc3ccccn23)CC1 | 132
CC(=O)Nc1ccc(-n2ccc3nc(N4CCCC4)ncc3c2=O)cc1 | 4.031
COc1cnc(N2C[C@H](CO)C[C@H](CN3CCOCC3)C2)nc1 | -6.58
Cc1oc(-c2ccsc2)nc1CNCCn1cccn1 | -19.09

Structure (SMILES) | Percent Effect [%]
CCNC(=O)N1CCC2(CC1)CCn1c(C3CC3)cnc12 | 0.3432
CN(Cc1ccncn1)C(=O)CCc1[nH]nc2c1CCCC2 | 105.8
CCOC1CC2(CCN(C(=O)COC)CC2)c2cc(C)ccc21 (stereo unspecified) | 10.7
CN(CCC#N)C(=O)C(C)(C)Oc1ccc(C(N)=O)cc1 | 113.2
O=C(NCCCN1CCOCC1)c1ccc(-n2ccc3ccccc32)s1 | 91.37
CCCc1cc(=O)[nH]c2nnc(SCC(=O)NCc3ccc(C)cc3)n12 | -24
O=C(C1CCCCC1)N1CCC(n2nc(-c3ccco3)ccc2=O)CC1 | 79.69
CCCC(=O)N(Cc1ccncc1)C(C)CC (stereo unspecified) | -14.56
COc1ccc(-c2n[nH]c(C)c2CC(=O)NCC2CCCO2)cc1 (stereo unspecified) | 140.4
CC(=O)N1CCC(N[C@@H]2CC[C@@H]2NS(=O)(=O)c2cccnc2)CC1 | -3.734
c1ccc(OC2CCCC2)c(CNC2CCc3ncnn3C2)c1 (stereo unspecified) | 12.7
CC(C)CNC(=O)Nc1ccc(CN2CCOC2=O)cc1 | -13.36
COc1ccc(Oc2ncccc2C(F)(F)F)cc1CN1CCCC1 | 21.25
O=C(O)C(F)(F)F.O=C(c1cocn1)N1CCC2(CC1)CC(Oc1ccccn1)CO2 (stereo unspecified) | 3.532
Cc1cnn(CC2CN(c3ncnc4c3CCC4)CCO2)c1 (stereo unspecified) | -34.52
c1ccc(-n2ccnc2)c(CNCC2CNc3ccnn3C2)c1 (stereo unspecified) | -6.615
CC(C)(O)CN1CCN(C(=O)c2sccc2C2CC2)CC1 | -8.363
Cc1nc(C2CCCN(C(=O)CCCn3cccn3)C2)sc1C (stereo unspecified) | 112.1
